The test system of one assay is Streptococcus suis HE06. Put plainly: percent growth relative to DMSO control; higher = less growth inhibition. Particulars: 10 µM; incubation time 18 h. The protocol: (§1)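 CLSI broth microdilution: 5x10^4 CFU of Streptococcus suis (strain P1/7 or HE06) incubated with 10 µM Pathogen Box compound in cation-adjusted Mueller Hinton broth, 37 °C, 5% CO2, 18 h. Growth read as OD600 and expressed as percent of the DMSO-treated control (100%); mean ± SD of three independent experiments.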

A further assay relates to Streptococcus suis P1/7. The description is as above. To be noted: 10 µM; incubation time 18 h. How it is done: as §1

± gives the standard deviation.

Take `COc1ccc(N(CCc2cccc(C)n2)C(C)=O)cc1`: the percent growth is 112 ± 54% with Streptococcus suis HE06 and 62.6 ± 12% with Streptococcus suis P1/7.

`O=C(Nc1cccnc1)c1c(O)c2cccc3c2n(c1=O)CC3`: the results for the percent growth with Streptococcus suis HE06 and in the assay on Streptococcus suis P1/7 were 78.3 ± 3.7% and 89.7 ± 27%, respectively.

Take `CCN(CC)S(=O)(=O)c1ccc(C(=O)Nc2cc(C)nn2-c2nc(C)c(C)c(=O)[nH]2)cc1`: the percent growth stood at 0.274 ± 0.47% in the assay with Streptococcus suis HE06 and 3.31 ± 3.3% in the assay on Streptococcus suis P1/7.

With `CC(C)(C)C(=O)N(CCCCCCN1C[C@H](O)[C@@H](O)[C@H](O)[C@H]1CO)C1CCCCCC1`, the percent growth was 122 ± 27% in the assay on Streptococcus suis HE06 and 130 ± 56% in the assay with Streptococcus suis P1/7.

Consider `CCOc1ccc(-c2nc(NC(=O)CS(=O)(=O)c3ccccc3)sc2C)cc1`, for which the percent growth in the assay on Streptococcus suis HE06 was 76.9 ± 15%; in the assay with Streptococcus suis P1/7, 153 ± 100%.

Take `COC(=O)c1cccc2oc(-c3cccc(OC)c3NC(=O)c3cc(-c4ccccc4)on3)nc12`: the percent growth with Streptococcus suis HE06 is 102 ± 25%; in the assay on Streptococcus suis P1/7, 66 ± 18%.

Turning to `c1cncc(NCc2ccc(-c3cc4ccncc4cc3OC3CCNCC3)s2)c1`, the percent growth in the assay with Streptococcus suis HE06 worked out at 100 ± 18%; in the assay on Streptococcus suis P1/7 it was 66.3 ± 22%.

`FC(F)(F)c1cccc(-c2nc3c(NCc4ccncc4)nccc3[nH]2)c1`: the percent growth in the assay with Streptococcus suis HE06 amounted to 90.4 ± 20%; in the assay on Streptococcus suis P1/7, 72.5 ± 22%.

For `O=C(NC1=NCCS1)c1sc2cc(F)ccc2c1Cl`, the percent growth in the assay on Streptococcus suis HE06 amounted to 93.8 ± 5.2%; in the assay with Streptococcus suis P1/7, 88.6 ± 14%.

For the compound `CCNC(=O)C(C)Nc1nc(-c2cccnc2)nc2sc(C)c(C)c12` (stereo not drawn), the percent growth came out at 101 ± 8.4% in the assay on Streptococcus suis HE06 and 64.5 ± 34% in the assay on Streptococcus suis P1/7.

For `COc1cccc(-c2nc3c(N4CCCC4)cccc3n2CC2CCCN2)n1` (stereo not drawn), the percent growth is 84.4 ± 7% with Streptococcus suis HE06 and 58.2 ± 19% in the assay with Streptococcus suis P1/7.

For the compound `Cc1cc2ccccc2n1CC(=O)N1CC(C(=O)N2CCCCC2)Oc2ccccc21` (stereo not drawn), the figures for the percent growth in the assay with Streptococcus suis HE06 and in the assay on Streptococcus suis P1/7 were 71.6 ± 13% and 102 ± 19%, respectively.

As to `N=C(N)c1ccc(-c2cc(-c3ccccc3)on2)cc1`, the percent growth in the assay on Streptococcus suis HE06 amounted to 85.2 ± 3%; in the assay with Streptococcus suis P1/7, 106 ± 55%.

On to `COc1cccc(OC)c1C(=O)Nc1ccc(Cl)c(-c2nc3ccccc3s2)c1`, for which the percent growth with Streptococcus suis HE06 amounted to 98.9 ± 8.3%; with Streptococcus suis P1/7 it was 119 ± 45%.

On to `Clc1ccc(Cl)c(CO[C@H]2CCCC[C@@H]2n2ccnc2)c1`, for which the percent growth with Streptococcus suis HE06 stood at 26.2 ± 40%; with Streptococcus suis P1/7 it was 20.8 ± 36%.

On to `COc1cc2ncnc(NC3CCN(Cc4ccccc4)CC3)c2cc1OC`, for which the percent growth turned out to be 103 ± 27% in the assay on Streptococcus suis HE06 and 122 ± 11% with Streptococcus suis P1/7.

In the case of `CCC(NC(=O)c1ccccc1NC(=O)c1ccc(C)cc1)C(=O)OC` (stereo not drawn), the results for the percent growth in the assay on Streptococcus suis HE06 and in the assay with Streptococcus suis P1/7 were 92 ± 4.7% and 78.1 ± 18%, respectively.

For `c1ccc(Oc2ccc(-c3cc(C4CCOCC4)[nH]n3)cc2)cc1`, the results for the percent growth with Streptococcus suis HE06 and with Streptococcus suis P1/7 were 59.7 ± 17% and 49.6 ± 19%, respectively.

Take `CC(C)(C)CN1C(=O)C(c2ccccc2)(c2ccccc2)N=C1N`: the percent growth amounted to 46.1 ± 39% with Streptococcus suis HE06 and 49.6 ± 44% in the assay on Streptococcus suis P1/7.

As to `c1csc(-c2cnc3sc(NCC4CCOCC4)nn23)c1`, the percent growth in the assay with Streptococcus suis HE06 was found to be 109 ± 22%; in the assay on Streptococcus suis P1/7, 91.2 ± 16%.

`O=C(Nc1nc(-c2ccccn2)cs1)C1CC1c1ccccc1F` (stereo not drawn): the percent growth in the assay with Streptococcus suis HE06 is -0.0889 ± 1.4%; in the assay on Streptococcus suis P1/7, 2.29 ± 3.7%.

Take `CCCCCCCCCCCCCCCCOP(=O)([O-])OCC[N+](C)(C)C`: the percent growth with Streptococcus suis HE06 was found to be 117 ± 7.1%; with Streptococcus suis P1/7 it was 112 ± 40%.

Regarding `CC(C(=O)N1CCCC1)N1CCN(S(=O)(=O)c2ccc(C(C)(C)C)cc2)CC1` (stereo not drawn), the values for the percent growth in the assay with Streptococcus suis HE06 and in the assay on Streptococcus suis P1/7 were 84.8 ± 24% and 63.4 ± 27%, respectively.

On to `Cc1cc(OCC(=O)Nc2ccc(C(C)C)cc2)n(C)c(=O)c1C#N`, for which the percent growth worked out at 99.6 ± 7.3% in the assay with Streptococcus suis HE06 and 79 ± 12% with Streptococcus suis P1/7.

For `CCN(CC)CCCCCCNc1cc(OC)cc2c(C)ccnc12`, the values for the percent growth with Streptococcus suis HE06 and in the assay on Streptococcus suis P1/7 were 81.6 ± 14% and 83.2 ± 15%, respectively.

For the compound `CC(Oc1ccccc1)C(=O)Nc1nc(-c2ccccn2)cs1` (stereo not drawn), the results for the percent growth in the assay with Streptococcus suis HE06 and in the assay on Streptococcus suis P1/7 were 2.67 ± 2.8% and 2.35 ± 2.4%, respectively.

As for `O=C(Nc1nnc(-c2ccc(Cl)s2)o1)c1ccc(Cl)s1`, the percent growth in the assay on Streptococcus suis HE06 was 1.06 ± 1.1%; in the assay on Streptococcus suis P1/7 it was 3.26 ± 4.9%.

On to `COc1ccc(-c2onc(C(F)(F)F)c2-c2ccc(Cl)cc2)c(O)c1`, for which the percent growth was determined as 26.1 ± 45% in the assay with Streptococcus suis HE06 and 19.4 ± 34% with Streptococcus suis P1/7.

Consider `Cc1cccc(Cn2ccc(NC(=O)c3ccc4c(c3)OCO4)n2)c1`, for which the results for the percent growth in the assay on Streptococcus suis HE06 and in the assay with Streptococcus suis P1/7 were 75.3 ± 22% and 102 ± 23%, respectively.

For `O=C(NCCN1CCCC1)c1cc(NCCN2CCOCC2)nc2ccc(Cl)cc12`, the percent growth came to 95.2 ± 4.7% in the assay on Streptococcus suis HE06 and 83.1 ± 11% in the assay with Streptococcus suis P1/7.

With `CNCCC(Oc1ccc(C(F)(F)F)cc1)c1ccccc1` (stereo not drawn), the figures for the percent growth with Streptococcus suis HE06 and with Streptococcus suis P1/7 were 104 ± 4% and 98.5 ± 39%, respectively.

For the compound `FC(F)(F)c1ccc(N(c2cccnc2)C2CCN(c3ccc(C(F)(F)F)cn3)CC2)cc1`, the percent growth in the assay with Streptococcus suis HE06 was 67.9 ± 13%; in the assay on Streptococcus suis P1/7 it was 61.4 ± 12%.

With `CC(=O)NC[C@H]1CN(c2ccc(N3CCSCC3)c(F)c2)C(=O)O1`, the percent growth is 3.44 ± 3.9% with Streptococcus suis HE06 and 2.2 ± 3.8% in the assay with Streptococcus suis P1/7.

Turning to `CCc1ccc(C(NCc2nc(N)nc(N(C)C)n2)C(C)C)cc1` (stereo not drawn), the percent growth in the assay with Streptococcus suis HE06 was found to be 12.8 ± 16%; in the assay on Streptococcus suis P1/7, 4.17 ± 0.94%.

For the compound `CC(=O)NCC1CN(c2ccc(-c3ccc(CNCc4cn[nH]n4)cc3)c(F)c2)C(=O)O1` (stereo not drawn), the percent growth in the assay with Streptococcus suis HE06 worked out at 0.542 ± 0.94%; in the assay with Streptococcus suis P1/7, 0.637 ± 0.99%.

For the compound `CC(=O)N1CCc2cc3nc(C)cc(C)c3cc21`, the percent growth stood at 88.4 ± 9.8% with Streptococcus suis HE06 and 91.7 ± 27% in the assay with Streptococcus suis P1/7.

`CCCCc1ccc(NC(=O)Nc2ccc(O[C@H]3CCCC[C@@H]3N(C)c3ccccc3)c(F)c2)cc1`: the percent growth in the assay with Streptococcus suis HE06 is 77.8 ± 26%; in the assay on Streptococcus suis P1/7 it was 67.2 ± 2.9%.

Turning to `CCOc1ccc2cc(-c3nn(C(C)(C)C)c(N)c3C(N)=O)cnc2c1`, the percent growth in the assay on Streptococcus suis HE06 came to 77.6 ± 17%; in the assay with Streptococcus suis P1/7, 83.1 ± 23%.

`Nc1ncc(Br)cc1-c1nc2cc(Cl)cnc2[nH]1`: the percent growth in the assay on Streptococcus suis HE06 turned out to be 92.2 ± 8.1%; with Streptococcus suis P1/7, 100 ± 9.8%.

In the case of `Cc1ccc(S(=O)(=O)Nc2ccc(CN3CCN(C(=O)c4cccc(C#N)c4)CC3)cc2)cc1`, the percent growth was 104 ± 9.6% in the assay with Streptococcus suis HE06 and 114 ± 40% in the assay on Streptococcus suis P1/7.

On to `COc1ccc(OC)c(NCc2ccc3nc(N)nc(N)c3c2Cl)c1`, for which the percent growth stood at 4.05 ± 6.3% in the assay with Streptococcus suis HE06 and 2.34 ± 1.3% in the assay on Streptococcus suis P1/7.

For `CN1CCN(S(=O)(=O)c2ccc(-c3ccc4c(Nc5ncc(Cl)cn5)ccnc4c3)cc2)CC1`, the percent growth with Streptococcus suis HE06 is 92.2 ± 8.5%; in the assay with Streptococcus suis P1/7, 103 ± 47%.

Take `COc1ccc(Oc2ccc([C@@H](C)N(C)c3ncc4c(N)nc(N)nc4n3)cc2)cc1`: the results for the percent growth in the assay with Streptococcus suis HE06 and in the assay on Streptococcus suis P1/7 were 104 ± 32% and 83.9 ± 75%, respectively.

As for `Cc1nn2c(=O)c3c([nH]c2c1-c1ccc(Cl)cc1)CCCC3`, the figures for the percent growth in the assay with Streptococcus suis HE06 and in the assay on Streptococcus suis P1/7 were 0.386 ± 8.7% and 12.7 ± 22%, respectively.

Turning to `O=C(NCc1cc(Cl)cc(Cl)c1)c1c(C(F)(F)F)nc2ccccn12`, the percent growth in the assay on Streptococcus suis HE06 came to 84.6 ± 3.8%; in the assay on Streptococcus suis P1/7, 60.6 ± 20%.

`NS(=O)(=O)c1cccc(-c2ccc3ncc(N4CCOCC4)nc3c2)c1`: the percent growth amounted to 99.2 ± 34% with Streptococcus suis HE06 and 71.6 ± 6.4% in the assay on Streptococcus suis P1/7.

As for `O=C(NCc1nnc2n1CCCCC2)c1ccc(-c2ccc(F)cc2)o1`, the percent growth with Streptococcus suis HE06 is 82.7 ± 15%; in the assay on Streptococcus suis P1/7 it was 106 ± 42%.

`Cc1ccc2oc(-c3cc(NC(=O)Cc4ccccc4)ccc3Cl)nc2c1`: the percent growth in the assay on Streptococcus suis HE06 is 93.1 ± 13%; in the assay on Streptococcus suis P1/7, 78.5 ± 4%.

On to `CC(C)(C)c1ccc(N[C@@H]2CCCC[C@H]2NC(=O)c2ccco2)cc1`, for which the values for the percent growth in the assay on Streptococcus suis HE06 and with Streptococcus suis P1/7 were 104 ± 7.9% and 78.1 ± 19%, respectively.

The values are drawn from the supplement of paper PMC7866885, “A novel bicyclic 2,4-diaminopyrimidine inhibitor of Streptococcus suis dihydrofolate reductase” (PeerJ, 2021).
